High-throughput results from PubChem.
KB-V1 MDR tox: kills drug-selected multidrug resistant KB-V1 cells; Potency, µM (highest dose often 46.1 µM), most hits filed as cytotoxic; AID 1347076; KB-V1 MDR cells viability, CellTiter-Glo, 72 h; 400,000 compounds, 3.4% hits; also: % is scaled to controls: 0 for no effect and ±100 for the full control effect; nearly all actives have a fitted effect of over 60% in size
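KB-V1, DMEM (no phenol red) + 10% FBS; cpd pin-transferred, titration series; 72 h, 37 degrees C; CellTiter-Glo, luminescence. Data normalized, curve-fit.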
MCF10A rereplic: DNA re-replication induction in MCF 10a cells; MCF 10A DNA re-replication, Hoechst nuclear intensity, 48 h; 350,000 compounds, 2.9% hits; Potency, µM (titrated, usually from 46.1 µM), without a hit: at the highest dose activity, positive = re-replication, actives largely listed as activators; also: % of control where 0% means no effect; nearly all actives have a fitted effect of over 50% in size
Gal4-VP16 FLuc: inhibits Gal4-VP16 luciferase reporter, ROR gamma counter-screen; Drosophila S2 Gal4-VP16 UAS-luciferase, luminescence, 20 h; Potency, µM (doses to about 53.6 µM), for the others: at the top dose activity, negative = inhibition, hits mostly inhibitors; 310,000 compounds, 3.5% hits; AID 2546;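 also: Gal4-VP16 expression switched on by copper sulfate through the metallothionein promoter; % is scaled to controls: 0 for no effect and ±100 for the full control effect; nearly all actives have a fitted effect of over 50% in size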
KB-3-1 tox: KB-3-1 parental cell cytotoxicity | AID 1347075 | 400,000 compounds, 1.4% hits | Potency, µM (titrated, usually from 46.1 µM), most hits filed as cytotoxic | KB-3-1 viability, CellTiter-Glo ATP luminescence, 72 h; also: % is scaled to controls: 0 for no effect and ±100 for the full control effect; nearly all actives have a fitted effect of over 60% in size
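Viability of parental KB-3-1 cells, measured by CellTiter-Glo luminescence, followed a 72 h incubation at 37 °C with pinned compounds in phenol-red-free DMEM containing 10% FBS.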
SW480 rerep: DNA re-replication induction in SW480 cells; SW480 DNA re-replication, Hoechst DNA content imaging, 48 h; Potency, µM (series often up to 46.1 µM), for the others: top-dose re-replication activation, actives largely listed as activators; 340,000 compounds, 1.8% hits; also: % of control where 0% means no effect; nearly all actives have a fitted effect of over 55% in size
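First, 250 cells per well were seeded. Next, compound or vehicle (23 nL) was pinned in, plates sat 48 hr at 37 C. Finally Hoechst was added for 40 min before fluorescence scanning.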
RORg inh: blocks mouse ROR gamma transcriptional activity; P51450; Drosophila S2 Gal4-RORgamma UAS-luciferase reporter, 20 h; Potency, µM (top dose mostly 53.6 µM), for inactives: top-dose activity change, negative = inhibition, actives largely listed as inhibitors; 310,000 compounds, 5.4% hits; AID 2551; also: % is scaled to controls: 0 for no effect and ±100 for the full control effect; nearly all actives have a fitted effect of over 60% in size
Target sequence (P51450 whole entry, looked up, the tested form may be a part): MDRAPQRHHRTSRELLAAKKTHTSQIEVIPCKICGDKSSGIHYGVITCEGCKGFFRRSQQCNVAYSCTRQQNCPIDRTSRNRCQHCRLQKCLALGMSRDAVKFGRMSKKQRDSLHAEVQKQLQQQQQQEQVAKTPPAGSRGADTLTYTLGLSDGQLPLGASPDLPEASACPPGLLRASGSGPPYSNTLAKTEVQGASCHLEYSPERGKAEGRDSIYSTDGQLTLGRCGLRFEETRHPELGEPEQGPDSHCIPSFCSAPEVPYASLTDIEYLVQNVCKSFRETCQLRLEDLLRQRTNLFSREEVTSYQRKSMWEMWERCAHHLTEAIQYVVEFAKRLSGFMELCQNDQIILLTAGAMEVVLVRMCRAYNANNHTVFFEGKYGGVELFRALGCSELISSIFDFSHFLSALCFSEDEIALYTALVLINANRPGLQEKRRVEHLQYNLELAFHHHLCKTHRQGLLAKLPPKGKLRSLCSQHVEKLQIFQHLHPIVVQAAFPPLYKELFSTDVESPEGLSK
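ROR gamma transcriptional activity was tracked as Gal4-UAS luciferase output in stably transfected Drosophila Schneider cells, with compound added 1 hr before 700 uM copper sulfate induction and a 20 hr ambient-temperature incubation.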
Numbers without * were called inactive; i = inactive; ? = inconclusive; . = not tested or not shown; [ ] = remark or other dose. Compounds with a hit are over-represented: about 10% of the library has one in this group of screens. Calls follow the shape of the dose curve; as a rule, active = well fitted curve in the direction sought with a large enough effect; inconclusive = small, poorly fitted or top-dose-only effect, or another doubt; inactive = no such curve, though single readings can be large; an effect the other way counts as inactive or inconclusive. Potency is read from the fitted curve at half-maximal effect.

SMILES	KB-V1 MDR tox	MCF10A rereplic	Gal4-VP16 FLuc	KB-3-1 tox	SW480 rerep	RORg inh
CCN(Cc1ccccc1)S(=O)(=O)c1ccc(OC)cc1	i	1%	-28%	i	-11%	122%
CC(=O)Nc1ccccc1C(=O)C(=O)Nc1ccc(C)c(C)c1	?	4%	19%	i	1%	?
CCC1(CC)N=C(c2ccccc2)C(=S)N1	i	3%	11µM*	i	-4%	3.5µM*
CCOC(=O)c1ccc(-c2ccc(/C=C(\C#N)C(=O)NCC3CCCO3)o2)cc1 (centres undefined)	16µM*	14%	-15%	i	5%	3%
NS(=O)(=O)c1ccc(N/N=C/c2cn(-c3ccccc3)nc2-c2cccs2)c([N+](=O)[O-])c1	i	6%	1%	?	1%	-11%
COC(=O)C(Cc1c[nH]c2ccccc12)NC(C)=O (centres undefined)	?	-10%	-2%	i	1%	14µM*
CC(C)c1ccc(/C=C/C(=O)Nc2nncs2)cc1	?	6%	-30%	i	15%	13µM*
CC1CN(S(=O)(=O)c2ccc(C(=O)Nc3nnc(-c4ccccn4)o3)cc2)CC(C)O1 (centres undefined)	i	-3%	?	i	-10%	?
COCCCNC(=O)C(C#N)c1nc2ccccc2nc1N1CCN(Cc2ccccc2)CC1 (centres undefined)	i	?	3%	i	5%	-17%
CCOc1ccc(Nc2cc(C)nc(-n3nc(C)cc3C)n2)cc1	?	?	0.89µM*	0.41µM*	?	0.16µM*
CO[C@@H]1COC(=O)[C@H](COCc2ccccc2)NC(=O)C/C=C\[C@@H](C)[C@H](OC)COC(=O)[C@H](COCc2ccccc2)NC(=O)C/C=C\[C@H]1C	.	.	-7%[10 µM]	.	.	-5%[10 µM]
CCC(NC(=O)C1(C)CC1(Br)Br)c1ccc(C)cc1 (centres undefined)	?	-3%	-1%	i	1%	-15%
Cc1cc(=O)n2[nH]c(C(F)(F)F)c(-c3ccccc3)c2n1	i	0%	-13%	i	1%	-26%
CCCCn1c(=NC(=O)C(C)(C)Oc2ccc(Cl)cc2)c(C(=O)OCC)cc2c(=O)n3ccccc3nc21	i	.	.	i	.	.
O=C(O)c1ccc(OCc2ccc(C(=O)O)o2)cc1	i	2%	1%	i	0%	-5%
Cc1ccc(S(=O)(=O)c2cc3ccccc3oc2=Nc2ccc3c(c2)OCCO3)cc1	10µM*	2%	2%	i	-3%	1%
CC(OC(=O)CCCSc1nc2ccccc2s1)C(=O)NC(N)=O (centres undefined)	i	-1%	4µM*	i	4%	4.5µM*
Cc1nn(-c2ccccc2)c2c1C(O)CC(C)(C)C2 (centres undefined)	?	-1%	3%	i	-10%	7%
COc1cc(C(=O)O/N=C2\C=CC(=O)C=C2C)cc(OC)c1OC	i	22%	4µM*	i	20%	7.1µM*
Cc1ccc(NC(N)=S)cc1C	i	2%	?	i	0%	?
CS(=O)(=O)c1ccc2nc(NC(=O)c3ccccc3Cl)sc2c1	i	0.82µM*	20%	i	-80%	15%
N#CC1=C(N)NC(SCc2ccccc2)=C(C#N)C12CCCC2	?	18µM*	-13%	?	?	44%
CCn1c2c(c3cc(Br)ccc31)CCC/C2=N\O	?	13µM*	-9%	?	-3%	41%
O=C(O)/C=C/C(=O)Nc1ccccc1SC(F)(F)F	i	11%	10µM*	i	-2%	-138%
COc1ccc(-c2n[nH]c(C)c2-c2ccc(Cl)cc2)c(O)c1	i	?	7.1µM*	?	-1%	4µM*
SMILES	KB-V1 MDR tox	MCF10A rereplic	Gal4-VP16 FLuc	KB-3-1 tox	SW480 rerep	RORg inh
CC1=C(C(=O)OCc2ccccc2)C(c2ccccc2)NC(=O)N1CCCCCC(=O)O (centres undefined)	i	9%	21%	i	-9%	44%
CC(C)NC(=O)c1ccc(Cn2c(SCC(N)=O)nc3ccccc3c2=O)cc1	i	.	.	i	.	.
N=c1c(C(=O)NCc2ccco2)cc2c(=O)n3ccccc3nc2n1CC1CCCO1 (centres undefined)	i	?	.	i	?	.
O=C(NCCCn1ccnc1)c1nn2c(C(F)(F)F)cc(-c3ccccc3)nc2c1Cl	i	-1%	8%	i	6.5µM*	-1%
CCCCC(CC)CNC(=O)CCCCCn1c(=O)[nH]c2ccsc2c1=O (centres undefined)	i	.	.	i	.	.
S=c1nc(Cc2ccc(Cl)cc2)[nH]c2ccccc12	i	?	11µM*	i	-12%	1.8µM*
COC(=O)N/N=C/c1cc(Cl)cc(Cl)c1OCc1ccc(F)cc1	23µM*	0%	-26%	i	?	-1%
Cc1oc(-c2ccc(Cl)cc2)nc1Cn1c(=O)cc(C)c2c(C)nn(-c3cccc(F)c3)c21	i	.	.	i	.	.
Cc1nc2ccc(S(=O)(=O)Nc3cccc(-c4nc5cccnc5s4)c3)cc2s1	i	6.5µM*	?	?	2%	?
O=C(OCc1ccccc1)N1Cc2ccnnc2CC1c1ccccc1Br (centres undefined)	i	.	.	i	.	.
COc1ccc(S(=O)(=O)NCc2ccc(C(=O)NCCN(C)Cc3ccccc3)cc2)cc1	i	.	.	i	.	.
CCC(=O)O	.	.	4%	.	.	4%
CC(=O)NC(C)c1nc2ccccc2n1CC(=O)NC(C)CCc1ccccc1 (centres undefined)	i	-29%	-2%	i	-48%[1.84 µM]	13µM*
CCc1ccc(CSc2nccn2-c2ccccc2)cc1	i	?	-28%	i	4%	8.9µM*
O=C1CCC(C(=O)OCC(=O)c2ccccc2)N1 (centres undefined)	i	-3%	6%	i	-4%	38%
Cc1cc(C)n(-c2nncc(-c3ccccc3)n2)n1	i	-1%	?	i	4%[9.22 µM]	?
NCCSc1nc2ccccc2s1	i	.	.	i	.	.
Cc1ccc2c(Cl)cc(Cl)c(OCC(=O)NC3CCS(=O)(=O)C3)c2n1 (centres undefined)	i	5%	11µM*	i	16%	8.9µM*
